PubChem BioAssay (Tox21)
Records with an inconclusive call do not appear. Where a call stands in place of a potency, no number is given. Calls of active or inactive are those of the source. Unless noted, calls follow the shape of the dose curve; as a rule, active = well fitted curve in the direction sought with a large enough effect in the repeat runs; inconclusive = weak or mixed curves; inactive = no such curve, though single readings can be large; an effect the other way counts as inactive or inconclusive.

Legend:
[1] = qHTS assay to identify small molecule antagonists of the vitamin D receptor (VDR) signaling pathway - cell viability counter screen (AID 743225); also: nearly all actives have a fitted effect of over 50% in size
Procedure, shortened: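 HEK293T VDR-bla; cpd + 1a,25-(OH)2D3 3 nM final, 16 h 37C/5% CO2; B/G FRET substrate 2 h RT; then CellTiter-Glo 30 min RT, luminescence.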

[2] = qHTS assay to identify small molecule agonists of the NFkB signaling pathway (AID 1159509; active = well fitted curve in the direction sought with a large enough effect in the signal ratio in the repeat runs, not every such curve was filed as active; the % refers to the signal ratio; also: series mostly up to about 61 µM)
Procedure, shortened: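 Beta-lactamase reporter assay run in quantitative high-throughput format on an NF-kB-responsive ME-180 line, with 5 hr compound treatment and a FRET-based blue/green fluorescence readout.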

[3] = qHTS assay to identify small molecule agonists of the NFkB signaling pathway - cell viability counter screen (AID 1159515; calls by dose curve; also: series mostly up to about 61 µM; nearly all actives have a fitted effect of over 55% in size)
Procedure, shortened: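 Cells are seeded (2,000 NFkB-bla ME-180 per well), rested overnight, and dosed with DMSO-dissolved compounds for 5 hr at 37 C. Viability is then read by CellTiter-Glo luminescence after 30 min at room temperature.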

[4] = qHTS assay to identify small molecule agonists of the endoplasmic reticulum stress response signaling pathway - cell viability counter screen (AID 1159517; calls by dose curve;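 also: HeLa cells carrying an ER stress response element beta-lactamase reporter; series mostly up to about 61 µM; nearly all actives have a fitted effect of over 50% in size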)
Procedure, shortened: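 After overnight attachment, ESRE-bla HeLa cells were treated with Tox21 library compounds for 5 hr. CellTiter-Glo luminescence, read 30 min post-addition at room temperature, reported viability.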

[5] = target: Nuclear receptor ROR-gamma (Homo sapiens) (UniProt P51449); assay: qHTS assay to identify small molecule antagonists of the retinoid-related orphan receptor gamma (ROR-gamma) signaling pathway (AID 1159521;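 also: CHO cells with doxycycline inducible ROR-gamma driving an RORE luciferase reporter; top concentration of the series differs between compounds; nearly all actives have a fitted effect of over 50% in size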)
Procedure, shortened: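 Cells were plated, rested 4 h at 37 C, exposed to compounds for 2 h, then given 1 uM final doxycycline hyclate to induce RORγ expression. After 16 h, ONE-Glo luminescence from the ROR response element reporter was measured.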

[6] = qHTS assay to identify small molecule agonists of the AP-1 signaling pathway - cell viability counter screen (AID 1159525; calls by dose curve; also: nearly all actives have a fitted effect of over 55% in size)
Procedure, shortened: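 Intracellular ATP by Cell Titer Glo luminescence (30 min, RT) in the same ME-180 AP-1-bla wells after the 5 h compound exposure at 37 °C. Normalised to tetra n-octyl ammonium bromide and DMSO controls.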

[7] = qHTS assay to identify small molecule agonists of the AP-1 signaling pathway (AID 1159526; calls by dose curve)
[8] = qHTS assay to identify small molecule antagonists of the retinoid acid receptor (RAR) signaling pathway - cell viability counter screen (AID 1159551); also: nearly all actives have a fitted effect of over 35% in size
Procedure, shortened: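 Cells (C3RL4) are plated, incubated overnight, dosed with compound in DMSO, then given retinol at 1 uM final. After 6 h at 37 C, CellTiter-Glo is added and luminescence read following 30 min at room temperature.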

[9] = qHTS assay to identify small molecule antagonists of the retinoic acid receptor (RAR) signaling pathway (AID 1159552; also: nearly all actives have a fitted effect of over 50% in size; also: potency is read from the fitted curve at half-maximal effect)
Procedure, shortened: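 Retinol at 1 uM final stimulated RARE-luciferase expression in C3RL4 cells exposed to test compounds for 6 hr at 37 C. Reduced luminescence, read 30 min after detection reagent, indicated pathway antagonism.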

[10] = qHTS assay to identify small molecule agonists of the retinoic acid receptor (RAR) signaling pathway (AID 1159553)
Procedure, shortened: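 Seed C3RL4 reporter cells at 1,000 per well and incubate overnight at 37 C. Add compounds in DMSO, incubate 6 hr. Add luciferase reagent, wait 30 min at room temperature, read luminescence.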

[11] = qHTS assay to identify small molecule antagonists of the retinoid-related orphan receptor gamma (ROR-gamma) signaling pathway - cell viability counter screen (AID 1159520); also: nearly all actives have a fitted effect of over 50% in size
Procedure, shortened: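 Cytotoxicity was read from cellular ATP (CellTiter-Glo luminescence) after 16 hr at 37 C with 1 uM doxycycline induction. The inducer was added 2 hr after compound transfer to Tet-on ROR gamma CHO cells.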

[12] = qHTS assay to identify small molecule agonists of the RXR signaling pathway - cell viability counter screen (AID 1159529)
Procedure, shortened: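 Steps: seed RXR-alpha-UAS-bla HEK 293T cells in assay medium containing 2% charcoal-stripped FBS; incubate 5 hr; add compounds in DMSO; incubate 16 hr at 37 C; after the bla read, add CellTiter-Glo and read luminescence at 30 min.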

[13] = qHTS assay to identify small molecule agonists of the endoplasmic reticulum stress response signaling pathway (AID 1159516; active = well fitted activation curve with a large enough effect in the signal ratio in the repeat runs, not every such curve was filed as active; the % refers to the signal ratio)
Procedure, shortened: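 Cells are seeded at 1,500 per well and incubated overnight. Compounds in DMSO are added for 5 hr at 37 C, then beta-lactamase FRET substrate for 2 hr at room temperature, and fluorescence at 460 and 530 nm is measured.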

[14] = target: Retinoic acid receptor RXR-alpha (Homo sapiens) (UniProt P19793); assay: qHTS assay to identify small molecule agonists of the RXR signaling pathway (AID 1159527; calls by dose curve; also: nearly all actives have a fitted effect of over 35% in size)
Retinoic acid receptor RXR-alpha (Homo sapiens), sequence (P19793 whole entry, looked up): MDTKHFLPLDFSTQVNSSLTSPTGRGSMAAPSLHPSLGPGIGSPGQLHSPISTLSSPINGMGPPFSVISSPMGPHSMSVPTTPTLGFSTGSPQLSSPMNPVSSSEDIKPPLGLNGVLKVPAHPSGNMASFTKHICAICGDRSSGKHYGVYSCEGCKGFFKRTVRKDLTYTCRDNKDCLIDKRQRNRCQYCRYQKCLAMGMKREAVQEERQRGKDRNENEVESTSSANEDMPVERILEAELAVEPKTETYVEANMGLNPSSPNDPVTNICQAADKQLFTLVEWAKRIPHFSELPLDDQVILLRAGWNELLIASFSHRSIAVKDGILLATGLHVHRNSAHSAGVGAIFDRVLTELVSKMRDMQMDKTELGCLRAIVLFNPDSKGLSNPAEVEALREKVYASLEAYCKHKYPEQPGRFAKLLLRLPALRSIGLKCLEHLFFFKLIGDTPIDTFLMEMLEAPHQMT
Procedure, shortened: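 Cells plated at 2,000/well, rested 5 hr at 37 C, pin-dosed with DMSO compound solutions, incubated 16 hr, then loaded with B/G FRET substrate for 2 hr at RT before dual-emission fluorescence reading.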

| SMILES | Potency [1] | outcome [2] | outcome [3] | outcome [4] | Potency [5] | outcome [6] | outcome [7] | Potency [8] | Potency [9] | Potency [10] | Potency [11] | Potency [12] | outcome [13] | Potency [14] |
| --- | --- | --- | --- | --- | --- | --- | --- | --- | --- | --- | --- | --- | --- | --- |
| O=C(CS)OCCOC(=O)CS | inactive | inactive | inactive | inactive | inactive | inactive | inactive | inactive | 27.3 µM (active) | inactive | – | – | – | – |
| CCC(C)(O)CCC=C(C)C (stereo not drawn) | inactive | inactive | inactive | inactive | – | inactive | inactive | inactive | – | – | inactive | inactive | – | – |
| c1ccc(COCc2ccccc2)cc1 | inactive | inactive | inactive | – | inactive | inactive | inactive | inactive | inactive | inactive | – | inactive | inactive | – |
| CCOC(=O)C(C)Oc1ccc(Oc2nc3ccc(Cl)cc3o2)cc1 (stereo not drawn) | inactive | inactive | inactive | inactive | – | inactive | inactive | inactive | – | – | inactive | – | – | – |
| O=c1[nH]c2ccc(S(=O)CCN3CCC(Cc4ccc(F)cc4)CC3)cc2o1 (stereo not drawn) | inactive | inactive | inactive | inactive | – | inactive | inactive | inactive | inactive | inactive | inactive | inactive | – | – |
| CN1C(=O)CC(C)(c2ccccc2)C1=O (stereo not drawn) | – | inactive | inactive | inactive | – | inactive | – | inactive | inactive | inactive | – | inactive | – | inactive |
